# Compound activity as filed in PubChem BioAssay.
# This is a sample that favours compounds with a hit; in the whole collection about 12% have one here.
# G9a block = G9a (human) methyltransferase inhibition; G9a H3K9 monomethylation, AlphaScreen, 2 h; Potency, µM (highest dose often 102 µM), actives largely listed as inhibitors; 350,000 compounds, 8.8% hits; also: nearly all actives have a fitted effect of over 75% in size
#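 Methyltransferase reactions run at room temperature for 2 h (20 nM enzyme, 500 nM biotin-H3K9 peptide, 20 uM SAM) after a 15 min compound preincubation; product detected by AlphaScreen beads and anti-H3K9me1 antibody.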
# PLK1 PBD inh = inhibitors of human PLK1 polo-box domain binding; P53350; Plk1 PBD binding of FITC phosphopeptide, fluorescence polarization; Potency, µM, actives largely listed as inhibitors; 360,000 compounds, 2.8% hits; also: series mostly up to about 57 µM; nearly all actives have a fitted effect of over 65% in size
# JMJD2A Tudor = inhibitors of human JMJD2A Tudor domain. AlphaScreen JMJD2A-Tudor / H3K4me3 peptide binding. Potency, µM (series often up to 114 µM), actives largely listed as inhibitors. O75164. AID 504339. 390,000 compounds, 4.4% hits; also: nearly all actives have a fitted effect of over 50% in size
# Target sequence (O75164 whole entry, looked up, the tested form may be a part): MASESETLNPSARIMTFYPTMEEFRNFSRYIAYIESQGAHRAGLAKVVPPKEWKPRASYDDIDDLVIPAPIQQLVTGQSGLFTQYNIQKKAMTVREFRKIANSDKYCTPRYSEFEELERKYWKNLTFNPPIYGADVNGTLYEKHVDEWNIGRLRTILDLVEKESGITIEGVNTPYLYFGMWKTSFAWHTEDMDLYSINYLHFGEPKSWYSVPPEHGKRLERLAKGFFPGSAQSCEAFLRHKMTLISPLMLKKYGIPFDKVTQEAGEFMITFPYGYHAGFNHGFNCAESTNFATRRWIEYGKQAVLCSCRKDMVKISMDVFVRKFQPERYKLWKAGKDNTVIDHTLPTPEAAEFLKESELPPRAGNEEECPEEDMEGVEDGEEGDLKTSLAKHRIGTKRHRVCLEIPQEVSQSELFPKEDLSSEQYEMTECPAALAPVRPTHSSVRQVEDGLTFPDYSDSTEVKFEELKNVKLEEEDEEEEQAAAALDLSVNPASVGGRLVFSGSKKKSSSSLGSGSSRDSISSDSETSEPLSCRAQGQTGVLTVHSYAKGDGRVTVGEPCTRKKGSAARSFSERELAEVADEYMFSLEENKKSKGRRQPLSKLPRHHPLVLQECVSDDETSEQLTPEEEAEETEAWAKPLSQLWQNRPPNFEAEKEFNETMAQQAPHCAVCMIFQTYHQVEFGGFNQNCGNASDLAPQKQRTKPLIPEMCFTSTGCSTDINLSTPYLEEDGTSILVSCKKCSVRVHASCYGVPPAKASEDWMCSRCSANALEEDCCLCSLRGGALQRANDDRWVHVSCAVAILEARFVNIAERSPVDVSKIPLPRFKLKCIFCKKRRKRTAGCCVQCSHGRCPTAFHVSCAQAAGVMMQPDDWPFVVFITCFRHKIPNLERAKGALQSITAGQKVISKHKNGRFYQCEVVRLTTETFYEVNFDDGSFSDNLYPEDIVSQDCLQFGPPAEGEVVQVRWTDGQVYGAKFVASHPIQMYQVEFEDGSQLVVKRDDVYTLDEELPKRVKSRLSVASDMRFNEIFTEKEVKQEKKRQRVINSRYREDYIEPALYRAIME
# BAZ2B block = inhibitors of human BAZ2B bromodomain; 360,000 compounds, 4.4% hits; Q9UIF8; Potency, µM (top dose mostly 114 µM), most hits filed as inhibitors; AlphaScreen BAZ2B-H3K14Ac peptide displacement; also: nearly all actives have a fitted effect of over 60% in size
#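 Inhibition is scored as reduced AlphaScreen emission. The BAZ2B/b-H3(5-23)K14Ac complex (50 nM each) in PBS pH 7.4, 0.01% Tween-20 meets compound (up to 110 uM) for 30 min at RT before bead addition.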
# PI5P4K alpha inh = PI5P4K alpha (human) kinase inhibition; P48426; PI5P4Kalpha enzyme, ADP-Glo luminescence, 60 min; active compounds read low; max response, %; 330,000 compounds, 1.2% hits; AID 652105; active = max response of -50% or lower; inconclusive = between -30% and -50%; inactive = -30% or higher; also: value at the top dose of about 77 µM
#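 Luminescence from ADP-Glo served as readout of PI5P4Kalpha activity in a qHTS format. Reaction: enzyme, substrate, compound, ATP at 5 microM final, 60 min at RT.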
# HP1b binding inh = HP1-beta chromodomain-methylated histone interaction inhibition; 390,000 compounds, 0.56% hits; AlphaScreen HP1-beta / biotin-H3K9me3 peptide binding; P83916; Potency, µM (highest dose often 114 µM), most hits filed as inhibitors; also: nearly all actives have a fitted effect of over 70% in size
#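 Compound inhibition of the preformed complex between 50 nM HP1-beta and 50 nM biotinylated H3K9me3 peptide was read by AlphaScreen. Buffer was PBS pH 7.4 with 0.01% Tween-20. Incubations ran 30 min at room temperature, with 10 ug/mL donor/acceptor beads.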
# Hits are given with their value; – = inactive; ? = inconclusive; · = no result shown; [ ] = another dose, or the depositor's remark. Unless noted, calls follow the shape of the dose curve; as a rule, active = well fitted curve in the direction sought with a large enough effect; inconclusive = small, poorly fitted or top-dose-only effect, or another doubt; inactive = no such curve, though single readings can be large; an effect the other way counts as inactive or inconclusive.
SMILES,G9a block,PLK1 PBD inh,JMJD2A Tudor,BAZ2B block,PI5P4K alpha inh,HP1b binding inh
O=C(C[n+]1ccccc1)N/N=C/c1cc(Br)ccc1F,–[12.7 µM],–,?,71µM,–,–
O=C1CN(C(=O)CN2CCN(S(=O)(=O)c3ccccc3)CC2)c2ccccc2N1,·,–,·,·,–,·
N#Cc1ncc(Cc2ccccc2)nc1C#N,50µM,–,–,?,?,–
O=S(=O)(c1ccc(F)cc1F)N1CCN(c2nc(-c3cccs3)nc3ccccc23)CC1,·,·,–,·,·,–
Cc1nc([N+](=O)[O-])c(SCC(O)CCl)n1Cc1ccc(Cl)cc1 (configuration not stated),28µM,–,–[11.4 µM],–,–,–
C[n+]1cc[nH]c1SCC(=O)c1ccc(Cl)cc1,32µM,–,–,·,–,–
CCN(CC)c1ccc(/C=C2/C(=O)ON=C2C)cc1,45µM,?,45µM,40µM,–,?
CNC(=S)N1N=C(c2ccc(Br)cc2)CC1c1ccc(OC)cc1 (configuration not stated),2.5µM,–,2.5µM,–,–,?
Cc1ccccc1NC(=O)CSc1nc(N)c2c3c(sc2n1)CSC(C)(C)C3,?,–,–,?,–,79µM
CSc1ccccc1NC(=O)Nc1cccc(Cl)c1Cl,–,–,–,–,·,–
COc1ccc(-c2nn(-c3ccccc3)cc2C2CC(c3cccs3)=NN2C(=O)CCC(=O)O)cc1 (configuration not stated),·,–,–,–,–,–
CN(C)S(=O)(=O)c1cccc(NC(=S)N/N=C/c2ccco2)c1,–,–,–,–,–,–
CCN1C(=O)/C(=C/c2ccc(C)s2)NC1=S,13µM,–,–,–,–,–
N#CC(=C1C=CC(=NO)C(Cl)=C1)c1ccccc1,·,?,·,·,–,·
CCOC(=O)COc1ccc(S(=O)(=O)N2CCN(c3ccccc3F)CC2)cc1,–[12.7 µM],–,–,–,·,–
CC(C)C(=O)NC(c1ccccc1Cl)c1c(O)ccc2ccccc12 (configuration not stated),–,–,–,–,·,–
O=C(CN1CCCCCC1)Nc1cccc(Br)c1,–,–,–,–,–,–
C=CCNc1nc(NCc2cccc(OC)c2)c2sc(-c3ccccc3)cc2n1,·,–,·,·,·,·
NNC(=O)c1nc[nH]c1C(=O)Nc1ccccc1,?,–,?,1.3µM,–,–
CC1=C(C)/C(=N/OC(=O)c2cccc([N+](=O)[O-])c2)C=CC1=O,10µM,4.2µM,–,–,·,–
CCC(=O)O[C@H]1C(O[C@@H]2C(C)[C@H](O[C@H]3C[C@@](C)(OC)C(O)C(C)O3)C(C)C(=O)OC(CC)[C@@](C)(O)C(O)[C@H](C)C(=O)C(C)C[C@]2(C)O)OC(C)CC1N(C)C (some centres not stated),–[2.33 µM],·,·,·,·,·
COC(=O)[C@]12CCCCC=C1N(Cc1ccc(Cl)cc1Cl)C(=O)[C@H](CC(=O)NCc1cccs1)C2,·,–,·,·,–,·
COc1cc(/C=N/NC(=O)C(Cc2c[nH]c3ccccc23)NC(=O)OCc2ccccc2)cc([N+](=O)[O-])c1O (configuration not stated),8.9µM,?,40µM,45µM,-79,?
CC(C)C[C@H]1CN(CCCC[C@@H]2CNC(=O)C(=O)N2CC2CCCCC2)C(=O)C(=O)N1Cc1ccccc1,·,–,·,·,–,·
COc1ccc(CNCCC(c2ccc(C)cc2)c2ccco2)cc1 (configuration not stated),5µM,·,25µM,79µM,·,?
SMILES,G9a block,PLK1 PBD inh,JMJD2A Tudor,BAZ2B block,PI5P4K alpha inh,HP1b binding inh
COc1ccc(NS(=O)(=O)c2ccc(C)c(C(=O)NC3CCN(Cc4ccccc4)CC3)c2)cc1,–,–,–,–,–,–
CCOCC(=O)Nc1c(C(=O)Nc2ccc3c(c2)OCCO3)oc2ccccc12,–,–,–,–,–,–
COC(=O)C(CCSC)Nc1ncnc2onc(-c3ccc(F)cc3)c12 (configuration not stated),–,·,–,–,·,–
CC(O)CN1CCN(C(=O)CN2C(=O)NC(c3ccccc3)(c3ccccc3)C2=O)CC1 (configuration not stated),–,–,–,–,–,–
CN(C)CCN(C(=O)c1ccc(S(=O)(=O)N(C)CC2CCCO2)cc1)c1nc2cc3c(cc2s1)OCO3 (configuration not stated),?,–,?,–,–,–
O=C(Nc1cc(C(F)(F)F)ccc1Cl)C(Sc1cccc[n+]1[O-])c1ccccc1 (configuration not stated),8.91µM,?,?,–,–,–
CCOC(=O)CC1=NN(c2ccccc2)C(=O)/C1=C\c1ccc(N(C)C)cc1,4.5µM,?,10µM,5.6µM,–,?
Cc1cccc(-n2c(C)cc(/C=N\NC(=O)c3ccco3)c2C)c1,45µM,–,–,?,–,–
CN(CC1CCCO1)S(=O)(=O)c1ccc(C(=O)Nc2nc(-c3ccccn3)cs2)cc1 (configuration not stated),–,–,50µM,28µM,–,–
COc1ccc(Nc2ccnc(Nc3ccc(OC)cc3)n2)cc1,?,–,?,44.7µM,–,?
